Results as given in the supplement of paper PMC11732987, “Enantioselective OTUD7B fragment discovery through chemoproteomics screening and high-throughput optimisation” (Communications Chemistry, 2025).

Assays:
Assay in all cases: log2 ratio of Biotin-Ahx-Ub-VS probe labelling (fragment/DMSO); higher = less target engagement (more negative = stronger competition), active = hit call of the paper (q ≤ 0.05, log2 ratio ≤ -1)
Settings in all cases: compound concentration: 200 uM; treatment time: 3 h
[1] = target: T1, OTUD6B (UniProt Q8N6M0)
T1 sequence (whole entry): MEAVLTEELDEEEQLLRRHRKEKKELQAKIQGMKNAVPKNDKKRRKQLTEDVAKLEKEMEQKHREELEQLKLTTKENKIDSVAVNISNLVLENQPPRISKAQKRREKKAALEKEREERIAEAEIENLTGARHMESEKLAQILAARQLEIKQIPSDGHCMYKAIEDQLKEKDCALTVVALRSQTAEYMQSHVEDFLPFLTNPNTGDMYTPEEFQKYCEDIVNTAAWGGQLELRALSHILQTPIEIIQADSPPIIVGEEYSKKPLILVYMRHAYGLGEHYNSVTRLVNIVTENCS
Outline: (§1)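 HEK293T lysate (495 µg per sample, in Tris/CHAPS/IGEPAL buffer with protease inhibitors) was treated in triplicate with fragment at 200 µM or with DMSO for 3 h. It was then treated with Biotin-Ahx-Ub-VS (0.5 µM final) for 1 h. Labelled DUBs were NeutrAvidin-enriched, digested with LysC and trypsin, and run by diaPASEF LC-MS/MS. Spectronaut label-free quantities were global-median-normalised. Values are average log2 ratios fragment/DMSO by unpaired t-test, using proteins with ≥2 unique peptides.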

[2] = target: T2, OTUD7B (UniProt Q6GQQ9)
T2 sequence (whole entry): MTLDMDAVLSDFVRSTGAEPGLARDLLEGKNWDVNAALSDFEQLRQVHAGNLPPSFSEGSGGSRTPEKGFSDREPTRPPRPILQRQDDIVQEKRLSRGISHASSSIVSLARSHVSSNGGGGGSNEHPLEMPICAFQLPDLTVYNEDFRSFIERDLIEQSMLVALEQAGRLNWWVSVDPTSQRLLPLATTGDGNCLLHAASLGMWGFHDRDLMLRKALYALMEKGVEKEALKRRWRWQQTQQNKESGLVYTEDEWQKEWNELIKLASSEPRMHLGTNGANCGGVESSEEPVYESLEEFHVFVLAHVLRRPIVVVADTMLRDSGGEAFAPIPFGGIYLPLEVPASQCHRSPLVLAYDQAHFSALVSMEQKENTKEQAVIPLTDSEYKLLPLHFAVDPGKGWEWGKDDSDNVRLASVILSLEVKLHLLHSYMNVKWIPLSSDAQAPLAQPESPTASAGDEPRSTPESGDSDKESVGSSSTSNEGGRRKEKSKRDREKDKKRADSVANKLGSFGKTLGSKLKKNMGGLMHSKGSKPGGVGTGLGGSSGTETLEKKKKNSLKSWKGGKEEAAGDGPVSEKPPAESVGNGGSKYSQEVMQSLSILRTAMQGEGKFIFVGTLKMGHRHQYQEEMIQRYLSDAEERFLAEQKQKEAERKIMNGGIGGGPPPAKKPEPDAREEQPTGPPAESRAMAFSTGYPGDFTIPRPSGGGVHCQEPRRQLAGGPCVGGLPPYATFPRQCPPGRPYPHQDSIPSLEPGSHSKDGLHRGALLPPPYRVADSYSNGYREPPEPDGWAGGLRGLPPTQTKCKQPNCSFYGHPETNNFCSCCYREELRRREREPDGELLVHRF
Outline: as §1

[3] = target: PRPF8 (UniProt Q6P2Q9)
Outline: as §1

[4] = target: T3, PSMD7 (UniProt P51665)
T3 sequence (whole entry): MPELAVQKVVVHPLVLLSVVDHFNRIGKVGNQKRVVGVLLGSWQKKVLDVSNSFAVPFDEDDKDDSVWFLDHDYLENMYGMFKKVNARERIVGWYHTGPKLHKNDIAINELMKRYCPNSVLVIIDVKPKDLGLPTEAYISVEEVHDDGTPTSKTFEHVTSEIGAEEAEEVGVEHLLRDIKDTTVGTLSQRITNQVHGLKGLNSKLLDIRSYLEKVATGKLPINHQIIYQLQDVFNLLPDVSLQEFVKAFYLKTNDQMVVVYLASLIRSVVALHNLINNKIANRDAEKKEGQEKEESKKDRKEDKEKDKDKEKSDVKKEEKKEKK
Outline: as §1

[5] = target: UCHL1 (UniProt P09936)
Outline: as §1

[6] = target: T4, UCHL3 (UniProt P15374)
T4 sequence (whole entry): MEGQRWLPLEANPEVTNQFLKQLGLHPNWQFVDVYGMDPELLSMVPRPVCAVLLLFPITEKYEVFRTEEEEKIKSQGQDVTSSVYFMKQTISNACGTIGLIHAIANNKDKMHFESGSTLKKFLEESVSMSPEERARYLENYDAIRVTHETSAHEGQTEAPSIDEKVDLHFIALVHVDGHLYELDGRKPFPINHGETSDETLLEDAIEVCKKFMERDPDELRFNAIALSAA
Outline: as §1

[7] = target: T5, UCHL5 (UniProt Q9Y5K5)
T5 sequence (whole entry): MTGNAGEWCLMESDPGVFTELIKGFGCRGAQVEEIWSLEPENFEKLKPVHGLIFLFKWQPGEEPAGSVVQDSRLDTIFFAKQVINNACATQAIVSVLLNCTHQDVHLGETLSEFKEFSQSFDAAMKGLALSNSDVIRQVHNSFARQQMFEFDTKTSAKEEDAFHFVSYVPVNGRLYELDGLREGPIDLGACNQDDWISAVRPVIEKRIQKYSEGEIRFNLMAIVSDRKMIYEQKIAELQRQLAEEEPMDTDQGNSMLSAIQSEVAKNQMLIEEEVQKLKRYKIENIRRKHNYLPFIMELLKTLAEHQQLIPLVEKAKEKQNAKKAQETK
Outline: as §1

[8] = target: USP10 (UniProt Q14694)
Outline: as §1

[9] = target: T6, USP15 (UniProt Q9Y4E8)
T6 sequence (whole entry): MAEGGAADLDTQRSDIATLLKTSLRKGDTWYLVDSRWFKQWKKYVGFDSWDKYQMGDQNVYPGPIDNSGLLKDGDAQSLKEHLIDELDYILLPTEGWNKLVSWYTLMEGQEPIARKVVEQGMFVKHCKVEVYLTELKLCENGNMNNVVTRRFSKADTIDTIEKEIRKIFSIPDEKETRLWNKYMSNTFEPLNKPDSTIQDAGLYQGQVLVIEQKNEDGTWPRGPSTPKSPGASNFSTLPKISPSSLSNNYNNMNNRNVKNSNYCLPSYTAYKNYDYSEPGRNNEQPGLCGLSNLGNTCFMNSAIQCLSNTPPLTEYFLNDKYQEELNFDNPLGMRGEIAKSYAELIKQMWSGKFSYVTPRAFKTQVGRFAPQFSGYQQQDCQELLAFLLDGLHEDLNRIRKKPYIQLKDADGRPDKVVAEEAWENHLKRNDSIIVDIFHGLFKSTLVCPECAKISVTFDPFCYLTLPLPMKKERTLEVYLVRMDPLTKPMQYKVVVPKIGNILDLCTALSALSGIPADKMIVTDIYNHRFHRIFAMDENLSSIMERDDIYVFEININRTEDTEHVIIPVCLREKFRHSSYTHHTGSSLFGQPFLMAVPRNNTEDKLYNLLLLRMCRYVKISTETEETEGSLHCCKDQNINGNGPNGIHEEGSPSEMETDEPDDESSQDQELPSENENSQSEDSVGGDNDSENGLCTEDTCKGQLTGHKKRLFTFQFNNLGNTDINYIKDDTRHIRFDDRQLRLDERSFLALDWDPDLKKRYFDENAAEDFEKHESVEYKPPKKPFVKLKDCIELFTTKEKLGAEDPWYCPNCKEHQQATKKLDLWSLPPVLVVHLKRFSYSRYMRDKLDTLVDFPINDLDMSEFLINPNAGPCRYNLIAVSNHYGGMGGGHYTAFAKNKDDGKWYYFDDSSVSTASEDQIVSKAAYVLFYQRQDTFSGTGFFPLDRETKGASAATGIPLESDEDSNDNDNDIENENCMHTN
Outline: as §1

[10] = target: USP16 (UniProt Q9Y5T5)
Outline: as §1

Measured: log2 ratio of Biotin-Ahx-Ub-VS probe labelling

Sequence of USP16 (Q9Y5T5 whole entry, looked up): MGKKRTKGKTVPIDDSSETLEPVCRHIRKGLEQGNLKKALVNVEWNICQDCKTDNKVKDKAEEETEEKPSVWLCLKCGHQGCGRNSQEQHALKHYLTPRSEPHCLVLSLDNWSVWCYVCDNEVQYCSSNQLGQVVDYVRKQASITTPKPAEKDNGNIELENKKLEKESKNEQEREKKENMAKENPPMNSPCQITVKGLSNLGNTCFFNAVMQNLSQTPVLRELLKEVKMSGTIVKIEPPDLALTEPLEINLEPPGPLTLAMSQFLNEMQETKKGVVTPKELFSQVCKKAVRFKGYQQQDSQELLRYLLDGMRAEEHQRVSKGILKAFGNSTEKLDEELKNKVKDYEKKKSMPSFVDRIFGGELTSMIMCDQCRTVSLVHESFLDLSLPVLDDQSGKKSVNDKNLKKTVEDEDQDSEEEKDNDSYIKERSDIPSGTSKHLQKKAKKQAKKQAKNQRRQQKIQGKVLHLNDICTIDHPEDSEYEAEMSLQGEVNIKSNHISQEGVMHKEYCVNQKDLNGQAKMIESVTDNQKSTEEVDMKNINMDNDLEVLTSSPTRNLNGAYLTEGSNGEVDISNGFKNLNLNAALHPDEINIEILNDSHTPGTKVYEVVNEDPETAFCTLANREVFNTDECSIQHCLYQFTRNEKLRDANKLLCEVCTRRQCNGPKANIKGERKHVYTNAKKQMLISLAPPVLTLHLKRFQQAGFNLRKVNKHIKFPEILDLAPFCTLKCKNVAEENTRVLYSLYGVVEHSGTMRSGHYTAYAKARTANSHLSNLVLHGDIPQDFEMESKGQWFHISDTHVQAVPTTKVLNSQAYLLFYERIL
Sequence of UCHL1 (P09936 whole entry, looked up): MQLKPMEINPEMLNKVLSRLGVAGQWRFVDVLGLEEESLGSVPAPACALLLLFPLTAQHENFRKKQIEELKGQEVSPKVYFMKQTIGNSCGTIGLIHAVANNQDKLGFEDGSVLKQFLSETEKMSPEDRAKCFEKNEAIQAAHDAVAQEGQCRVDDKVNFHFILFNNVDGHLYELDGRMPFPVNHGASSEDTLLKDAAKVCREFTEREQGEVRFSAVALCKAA
Sequence of USP10 (Q14694 whole entry): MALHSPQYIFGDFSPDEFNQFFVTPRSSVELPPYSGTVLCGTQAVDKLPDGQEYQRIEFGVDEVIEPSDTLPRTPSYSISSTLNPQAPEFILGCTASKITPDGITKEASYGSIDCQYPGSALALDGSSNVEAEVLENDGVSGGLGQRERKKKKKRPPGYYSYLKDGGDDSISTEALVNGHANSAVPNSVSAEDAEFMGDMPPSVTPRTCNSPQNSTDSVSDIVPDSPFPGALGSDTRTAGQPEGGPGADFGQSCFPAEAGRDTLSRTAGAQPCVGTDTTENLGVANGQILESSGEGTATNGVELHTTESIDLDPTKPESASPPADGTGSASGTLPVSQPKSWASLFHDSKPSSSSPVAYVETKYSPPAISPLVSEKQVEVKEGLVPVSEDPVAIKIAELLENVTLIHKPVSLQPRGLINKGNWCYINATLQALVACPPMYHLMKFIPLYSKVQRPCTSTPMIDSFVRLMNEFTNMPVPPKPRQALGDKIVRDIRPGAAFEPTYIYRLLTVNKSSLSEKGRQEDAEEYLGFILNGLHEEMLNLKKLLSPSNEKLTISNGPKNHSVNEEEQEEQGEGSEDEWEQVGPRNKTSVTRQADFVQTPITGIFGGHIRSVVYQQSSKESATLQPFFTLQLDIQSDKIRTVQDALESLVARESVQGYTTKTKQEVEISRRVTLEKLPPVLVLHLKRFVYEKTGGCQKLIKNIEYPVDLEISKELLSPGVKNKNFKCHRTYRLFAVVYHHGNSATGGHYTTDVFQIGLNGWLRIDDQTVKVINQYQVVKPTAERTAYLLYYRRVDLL

O=C(CCl)N1CCOC(c2cccc(F)c2)C1 (stereo not given)
active: [2] -1.75 | [5] -1.68
inactive: [1] -0.268 | [3] -0.107 | [4] -0.115 | [6] 0.156 | [7] -0.463 | [8] -0.284 | [9] -0.387 | [10] 0.0465
